Measured values reported in PubChem BioAssay AID1259415 (National Center for Advancing Translational Sciences (NCATS), 2018).
The campaign covered roughly 410,000 compounds. About 18,000 (4.4%) were called active. Roughly 7% stayed inconclusive and do not appear here. Shown is part of a subset that was picked to be rich in actives. A number with no mark means an inactive call. Cut-off read from the data, not from the text of the source: active = activity change below about -60%; inconclusive = no clear call, values can overlap the other calls; inactive = above about -39%.

experiment: qHTS Assay for inhibitors of the human cytomegalovirus (HCMV); details: HFF cells, HCMV-luciferase reporter, 72 h; at 57.5 µM; hits give low values
Description: NCGC Assay Overview: Infection with human cytomegalovirus (HCMV) continues to pose significant threats for pregnant women and immunocompromised hosts. HCMV causes serious morbidity and mortality in transplant recipients, and congenital HCMV is the leading infectious cause of mental retardation and deafness in children. In the 1990s, the annual costs associated with the disease burden of congenital CMV were estimated at around $2 billion. A HCMV vaccine is not available yet and HCMV therapies result in intolerable side effects and emergence of drug resistant viruses. […] Towards this goal we have developed and characterized a luciferase HCMV reporter that was initially used in 96 well plates and then optimized to 1536-well plates for utilization in screening of the MLSMR collection, the NGCG diversity collection and the NCGC Pharmaceutical Collection of approved and investigational drugs.
NCGC Assay Protocol Summary:
This is a cell-based assay for HCMV inhibition in HFFs cells. The screening used 2 compound doses and the HCMV-luciferase at MOI of 1 PFU/cell. Cells were treated and infected with HCMV. At 72 h post infection cell lysates were collected and luciferase activity was determined using the Glomax-Multi + Detection System (Promega, Madison, WI). Data were normalized to the controls for basal activity (buffer only) and known HCMV inhibitors Salinmoycin.
1536-well assay protocol for the assay:
(1) Add 3 ul CMV/HFF cell culture. 1000 cells/well in DMEM nirmal media.
(2) Incubate 16 hr at 37C.
(3) Add 23 nl control compound, 10uM of Salinomycin.
(4) Add 23 nl compounds in DMSO solution.
(5) Add 3 ul CMV suspension. Final 1 puf/ul, Virus stock 2000pfu/ul
(6) Incubate 72 hrs at 37C.
(7) Add 4 ul OneGlo Luc Reagent.
(8) Incubate 5 min at room temperature.
% is set by controls: 0 for no effect and ±100 for the full control effect.

Q: With `Cc1ccc(S(=O)(=O)N(C)C)cc1NC(=O)COC(=O)C1COc2ccccc2O1` (stereo not given) as the compound, how does the activity change, negative = inhibition read?
A: 19%

Q: Which activity change, negative = inhibition does the source give for `COc1ccccc1N1CCN(C(=O)c2cc(=O)c3cc(C)cc(C)c3o2)CC1` here?
A: -72.5% (active)

Q: Which activity change, negative = inhibition does the source give for `CCN1CCC(N(Cc2ccc(F)cc2)C(=O)Nc2cc(C)ccc2C)CC1` here?
A: -23.7%

Q: With `O=C(Nc1nnc(-c2ccccc2F)s1)c1ccccc1F` as the compound, how does the activity change, negative = inhibition read?
A: 85%

Q: Which activity change, negative = inhibition does the source give for `CCCN(C(=O)Cn1ncc2c([nH]c3ccc(C)cc32)c1=O)c1ccccc1C` here?
A: -8.94%

Q: For `Cc1ccccc1C(=O)N(Cc1ccc(N(C)C)cc1)CC1CCCO1` (stereo not given), which activity change, negative = inhibition is on record?
A: -18.1%

Q: For `Cc1cccc(C(=O)OCC(=O)NC(C)C2CC3CCC2C3)c1O` (stereo not given), which activity change, negative = inhibition is on record?
A: 50.9%

Q: Which activity change, negative = inhibition does the source give for `Cc1ccc(C(=O)Nc2nnc(C3=COCCO3)o2)cc1C` here?
A: -0.804%

Q: With `O=C1NC(=O)N(CCc2ccc(F)cc2)C(=O)/C1=C/C=C/c1ccccc1` as the compound, how does the activity change, negative = inhibition read?
A: -71.6% (active)

Q: Which activity change, negative = inhibition does the source give for `O=C(C1CCN(S(=O)(=O)c2cccs2)CC1)N1CCCCCC1` here?
A: -4.69%

Q: Which activity change, negative = inhibition does the source give for `Cn1c(SCC(=O)N2CCCc3ccccc32)ncc(C(=O)Nc2ccc(F)cc2)c1=O` here?
A: -28.8%

Q: For `CC(C)(C)OC(=O)N1CCC(c2c(C(=O)NCCc3ccsc3)cnn2-c2ccc(F)cc2F)CC1`, which activity change, negative = inhibition is on record?
A: 0%

Q: With `Cc1[nH]nc(-c2ccc(OCc3cnn(-c4ccccc4)c3)cc2O)c1Oc1ccc(Cl)cc1` as the compound, how does the activity change, negative = inhibition read?
A: -95.2% (active)

Q: Which activity change, negative = inhibition does the source give for `O=C(NCCCN1CCN(c2cccc(Cl)c2)CC1)c1nnc(Cc2ccc(F)cc2Cl)o1` here?
A: -14.1%

Q: Which activity change, negative = inhibition does the source give for `COC(=O)c1cc(NC(=O)CCc2c(C)nc3c4c(C)cc(C)nc4nn3c2C)cc(C(=O)OC)c1` here?
A: 8.7%

Q: Which activity change, negative = inhibition does the source give for `Cc1ccccc1CNC(=O)CCc1cn(Cc2ccccc2C)c2ccccc12` here?
A: -37.2%

Q: Which activity change, negative = inhibition does the source give for `COc1ccc(Cn2ccnc2SCC(=O)Nc2ccc3c(c2)OCO3)cc1` here?
A: -2.47%

Q: Which activity change, negative = inhibition does the source give for `COc1cc(/C=C/C(=O)O)cc(S(=O)(=O)Nc2ccccc2SC)c1OC` here?
A: -14.9%

Q: Which activity change, negative = inhibition does the source give for `Cc1ccccc1Nc1nn2c(=O)c3ccc(C(=O)NCCc4ccc(Cl)cc4)cc3nc2s1` here?
A: -8.87%

Q: For `CC1Cc2ccccc2N1CC(=O)Nc1ccc(S(N)(=O)=O)cc1` (stereo not given), which activity change, negative = inhibition is on record?
A: -32.9%

Q: Which activity change, negative = inhibition does the source give for `CCOC(=O)Nc1ccc2c(c1)N(C(=O)CN1CCN3CCCC3C1)c1ccccc1CC2` (stereo not given) here?
A: 74.9%

Q: Which activity change, negative = inhibition does the source give for `CCc1ccccc1NC(=O)/C(=C/c1ccccc1)c1ccccc1` here?
A: -13.4%

Q: Which activity change, negative = inhibition does the source give for `O=C(Nc1c[nH]c(=O)[nH]c1=O)OCc1ccccc1` here?
A: 46%

Q: Which activity change, negative = inhibition does the source give for `CC(=O)c1cc(C#N)c(N2CC(C)OC(C)C2)nc1C` (stereo not given) here?
A: -16.2%

Q: With `N#C/C(=C/c1cccc([N+](=O)[O-])c1)c1nnc2n1CCCCC2` as the compound, how does the activity change, negative = inhibition read?
A: -95.5% (active)

Q: Which activity change, negative = inhibition does the source give for `O=C(Cc1ccc(Cl)cc1)Nc1ccc2nn(-c3ccc(Cl)cc3)nc2c1` here?
A: 21.1%

Q: Which activity change, negative = inhibition does the source give for `COc1ccc(NC(=O)Nc2ccc3nsnc3c2)cc1` here?
A: -62.9% (active)

Q: Which activity change, negative = inhibition does the source give for `Cc1nc(SCC(=O)Nc2ccc(C(=O)O)cc2)n[nH]1` here?
A: -2.57%

Q: With `Cc1ccccc1OCc1ccc(-c2nc(C#N)c(N3CCCCC3)o2)o1` as the compound, how does the activity change, negative = inhibition read?
A: -23.6%

Q: Which activity change, negative = inhibition does the source give for `O=C1CCN(CCCc2ccccc2)CCN1CCO` here?
A: -6.21%

Q: For `CCOc1ccc(CCNC(=O)c2csc3c2CCCCC3)cc1`, which activity change, negative = inhibition is on record?
A: -5.3%

Q: With `CCOC(=O)C1CCN(C(=O)Nc2cccc(OC)c2)CC1` as the compound, how does the activity change, negative = inhibition read?
A: 5.16%

Q: With `CCc1cccc(NC(=O)CSc2nccn2C)c1` as the compound, how does the activity change, negative = inhibition read?
A: 73.7%

Q: For `CN(C)C(CNC(=O)c1cccc(S(=O)(=O)Nc2ccc(Br)cc2)c1)c1ccco1` (stereo not given), which activity change, negative = inhibition is on record?
A: -19.6%

Q: With `O=C(CSc1nc2ccccc2o1)N1CCN(c2ccccc2)CC1` as the compound, how does the activity change, negative = inhibition read?
A: -78.3% (active)

Q: For `Cc1nc2sc(C)c(C)n2c(=O)c1S(=O)(=O)NCCc1ccc(Cl)cc1`, which activity change, negative = inhibition is on record?
A: 6.07%

Q: Which activity change, negative = inhibition does the source give for `COc1cc(NC(=O)Nc2ccc(C)cc2)cc([N+](=O)[O-])c1` here?
A: -63.5% (active)

Q: For `CCOC(=O)c1c(C)n(S(=O)(=O)c2ccc(C)cc2C)c2ccc(NS(=O)(=O)c3ccc(C)cc3C)cc12`, which activity change, negative = inhibition is on record?
A: 37%

Q: Which activity change, negative = inhibition does the source give for `CCN(CC)S(=O)(=O)c1nnc(NC(=O)COc2ccccc2Cl)s1` here?
A: -5.69%

Q: For `O=C(Nc1ccccc1Cl)N1CCC(CN2CCCC2)CC1`, which activity change, negative = inhibition is on record?
A: 37.3%

Q: Which activity change, negative = inhibition does the source give for `Cc1cc(C(=O)CSc2nc(N)cc(=O)[nH]2)c(C)n1-c1cccc(F)c1` here?
A: -80.8% (active)

Q: Which activity change, negative = inhibition does the source give for `Cn1c(CNC(=O)c2ccco2)nnc1SCC(=O)N1CCN(c2ccccc2)CC1` here?
A: 9.34%

Q: For `C=CCN(CC=C)S(=O)(=O)c1ccc(C(=O)Nc2sc3c(c2C(N)=O)CCCCC3)cc1`, which activity change, negative = inhibition is on record?
A: -93.4% (active)

Q: Which activity change, negative = inhibition does the source give for `COC(=O)[C@]12C[C@H](CC(=O)NCCC(C)C)C(=O)N(CCc3ccc(OC)c(OC)c3)C1=C[C@H](C(C)(C)C)O[C@@H]2C` here?
A: 13.1%

Q: For `CCOc1ccccc1CNC(=O)c1ccc2c(c1)nc1n2CCC(C)C1` (stereo not given), which activity change, negative = inhibition is on record?
A: 33.3%

Q: For `CCCCCCn1nnc2sc(-c3ccccc3)cc2c1=O`, which activity change, negative = inhibition is on record?
A: 15.8%

Q: For `O=C(CCN1CCCCC1)N=Nc1c(O)[nH]c2ccccc12`, which activity change, negative = inhibition is on record?
A: 8%

Q: With `COc1ccc(N(CC(=O)NCCc2ccc(Cl)cc2)S(=O)(=O)c2c(C)nn(C)c2C)cc1` as the compound, how does the activity change, negative = inhibition read?
A: -14.4%

Q: For `COc1ccccc1CNc1nc2ccc(Cl)cc2n2cnnc12`, which activity change, negative = inhibition is on record?
A: 25.8%

Q: For `COc1ccc(Cl)cc1S(=O)(=O)N1CCC(c2ccncc2)CC1`, which activity change, negative = inhibition is on record?
A: -32.1%

Q: With `COc1ccc(CN2CCCCC2C)cc1OC` (stereo not given) as the compound, how does the activity change, negative = inhibition read?
A: 13.3%

Q: For `Cc1cccc(-n2nc3c(c2NC(=O)c2ccc(Br)o2)CSC3)c1C`, which activity change, negative = inhibition is on record?
A: 14.4%

Q: Which activity change, negative = inhibition does the source give for `O=C(Cc1cccs1)N(CC1CCCO1)C1(C(=O)NC2CCCCC2)CCCCC1` (stereo not given) here?
A: -20.9%

Q: For `O=C(CSc1cccc[n+]1[O-])c1ccc(-c2ccccc2)cc1`, which activity change, negative = inhibition is on record?
A: -97.9% (active)

Q: With `COc1cc(NC(=O)CN2CCN(S(=O)(=O)c3ccc(Br)cc3)CC2)cc(OC)c1` as the compound, how does the activity change, negative = inhibition read?
A: 10.7%
